Common to all, as to test: PBM binding z-score (relative to random genomic background probes); higher = stronger binding; sequences stand for … in GC…GCGATTGACAGCGTAGAATGAAGG
For assay [1], the system named is RARb homodimer (NR concentration 270 nM). The gist of the method:
(§1)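 Custom Agilent 4×180K protein-binding microarrays carried double-stranded probes, each with a 34-nt variable region. These regions held direct-repeat seeds, single-nucleotide variants, half-site ablations and random human genomic background sequences. Ligand-free nuclear receptor dimers were incubated on the arrays for 1 h, antibodies against each partner (one per run) detected binding, and scanned fluorescence was regression-normalized. Binding z-scores take the random background probes as reference.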

Assay [2] concerns RARg:RXRa (NR concentration 270 nM, RXRa partner concentration 90 nM). The gist of the method: as §1
The subject of assay [3] is RARg homodimer (NR concentration 270 nM). The gist of the method:
as §1

For assay [4], the system named is RXRa DBDmut IVT, anti-RXR (DBD mutation: RXRa K156A/R161A, NR concentration 90 nM). In a few lines: as §1
The test system of assay [5] is RXRa homodimer (NR concentration 180 nM). In a few lines:
as §1

Assay [6] concerns THRa:RXRa (NR concentration 90 nM, RXRa partner concentration 90 nM). In a few lines:
as §1

In assay [7] the test system is THRa homodimer (NR concentration 90 nM). The gist of the method:
as §1

Assay [8] has as its system VDR homodimer (NR concentration 270 nM). The gist of the method:
as §1

Our source for the PBM binding z-score values is the supplement of paper PMC6555819.

With TCTCGGAGGACACAAAAGGTCAGAGCTCGACATC, the PBM binding z-score turned out to be 4.4 in assay [1]; 4.67 in assay [2]; 4.91 in assay [3]; 1.15 in assay [4]; 3.9 in assay [5]; 3.41 in assay [6]. Further, the PBM binding z-score was determined as 1.1 in assay [7] and 1.02 in assay [8].

On to CCTTACGGGTCACTGACTGGTTATAGCATTTGGA, for which the PBM binding z-score was 3.06 in assay [1]; 5.04 in assay [2]; 4.61 in assay [3]; 1.84 in assay [4]; 4.93 in assay [5]; 2.52 in assay [6]. The results for the PBM binding z-score in assay [7] and in assay [8] were 0.498 and 1.03, respectively.

Regarding GCATATAGGTAATACAAGGTGAAAGTACGATTGT, the PBM binding z-score in assay [1] worked out at 0.886; in assay [2] it was 0.699; in assay [3], 0.793; in assay [4], 0.0522; in assay [5], 0.99; in assay [6] it was 4.29. In addition, the PBM binding z-score in assay [7] amounted to 0.806; in assay [8], 0.163.

In the case of TCTATTAGTTGATTAGGGCAACCGTAACAGCGGA, the PBM binding z-score in assay [1] stood at 0.955; in assay [2], 0.567; in assay [3], 0.671; in assay [4] it was 1.16; in assay [5], 0.558; in assay [6], 0.75. Moreover, the PBM binding z-score in assay [7] stood at 0.547; in assay [8], 0.281.

Take CCTTACGCGTCACGAGGTTATAGCACGACGAGCG: the PBM binding z-score was determined as 0.644 in assay [1]; 0.881 in assay [2]; 0.604 in assay [3]; 0.705 in assay [4]; 1.38 in assay [5]; 1.51 in assay [6]. Further, the PBM binding z-score stood at 0.967 in assay [7] and 0.734 in assay [8].

Take GATACAGGGTCAGCTAGAGGCCAGAGGATGGAAA: the PBM binding z-score in assay [1] is 3.55; in assay [2] it was 6.91; in assay [3], 4.81; in assay [4], 1.22; in assay [5] it was 4.69; in assay [6], 2.93. In addition, the PBM binding z-score in assay [7] was determined as 0.198; in assay [8] it was 0.847.

In the case of ATCTCTAGGGAAAGTTCAGTGAAAGATCGATAGA, the PBM binding z-score in assay [1] came out at 2.2; in assay [2], 2.01; in assay [3], 2.11; in assay [4] it was 1.12; in assay [5], 1.21; in assay [6] it was 0.605. Further, the PBM binding z-score is 0.0589 in assay [7] and 1.68 in assay [8].

Consider ATCTCTAGGTAACCAATTTCAGTGAATGCCGAAC, for which the PBM binding z-score in assay [1] is 0.515; in assay [2], 0.324; in assay [3] it was 0.586; in assay [4], 0.556; in assay [5], 0.198; in assay [6] it was 0.887. Moreover, the results for the PBM binding z-score in assay [7] and in assay [8] were 0.984 and 0.312, respectively.

For the sequence TCGAATAGGTTAGGGGCATTCAGAATGGCGTCGA, the PBM binding z-score came out at 1.08 in assay [1]; 0.753 in assay [2]; 0.9 in assay [3]; 1.19 in assay [4]; 1.15 in assay [5]; 0.948 in assay [6]. In addition, the figures for the PBM binding z-score in assay [7] and in assay [8] were 0.436 and 0.995, respectively.

With GCTGCCAGGTCAACTGATGGTCAGCTAAAGCTCG, the PBM binding z-score in assay [1] was found to be 3.58; in assay [2], 5.49; in assay [3], 5.38; in assay [4], 1.94; in assay [5], 3.81; in assay [6], 3.68. The PBM binding z-score in assay [7] worked out at 2.18; in assay [8], 0.679.

Regarding TCTTGTAGATCAACAGGAGGGTAAGAAAGATCGA, the PBM binding z-score in assay [1] is -0.229; in assay [2], 0.172; in assay [3] it was 0.108; in assay [4] it was 0.172; in assay [5], 0.0944; in assay [6], -0.144. Further, the figures for the PBM binding z-score in assay [7] and in assay [8] were -1.1 and -0.319, respectively.

In the case of TCTAGTTGGTCAAATGTCACACACTCGAAATGCG, the PBM binding z-score in assay [1] amounted to 1.64; in assay [2] it was 1.73; in assay [3], 1.78; in assay [4], 1.24; in assay [5] it was 1.68; in assay [6], 0.653. Also, the PBM binding z-score in assay [7] worked out at 0.677; in assay [8] it was 0.702.

For the sequence TCTGCTAGGTCAGTTGGTCAGCTCACGAGCTGCC, the PBM binding z-score in assay [1] stood at 2.45; in assay [2], 2.61; in assay [3] it was 3.31; in assay [4], 0.58; in assay [5], 1.15; in assay [6], 1.38. In addition, the PBM binding z-score was 0.196 in assay [7] and -0.78 in assay [8].

For GCATATGGGTAATACAAGGTGAAAGTCCGATTGT, the PBM binding z-score in assay [1] was found to be 0.725; in assay [2], 0.405; in assay [3], 0.402; in assay [4] it was 0.208; in assay [5], 0.486; in assay [6], 3.98. The PBM binding z-score in assay [7] stood at 0.841; in assay [8], 0.115.
